Counter-ions that a name gives are not always drawn. ± gives the standard deviation of the averaged measurements.
Key:
Assay in all cases: cell viability (% of vehicle); higher = less cytotoxic
Settings in all cases: 10 µM; 72 h
HCI01 = system: HCI01 (cells of a triple-negative basal-like breast cancer xenograft)
HCI03 = system: HCI03 (cells of an ER-positive luminal breast cancer xenograft)
HCI09 = system: HCI09 (cells of a triple-negative luminal androgen receptor type breast cancer xenograft)
HCI11 = system: HCI11 (cells of an ER-positive luminal breast cancer xenograft)
HCI13 = system: HCI13 (cells of an ER-positive luminal breast cancer xenograft)
HCI16 = system: HCI16 (cells of a triple-negative basal-like breast cancer xenograft)
UCD52 = system: UCD52 (cells of a triple-negative basal-like breast cancer xenograft)
WHIM2 = system: WHIM2 (cells of a triple-negative basal-like breast cancer xenograft)
WHIM30 = system: WHIM30 (cells of a triple-negative basal-like breast cancer xenograft)
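Further: PDX cells carrying CMV promoter-driven luciferase, viability read as total photon flux per second by IVIS imaging following D-luciferin, vehicle control 0.1% DMSO.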

SMILES	cell viability (HCI01)	cell viability (HCI03)	cell viability (HCI09)	cell viability (HCI11)	cell viability (HCI13)	cell viability (HCI16)	cell viability (UCD52)	cell viability (WHIM2)	cell viability (WHIM30)
CC1OC(n2cc(F)c(=O)[nH]c2=O)C(O)C1O (configuration not stated) [Doxifluridine]	67.1 ± 35	152	89.8 ± 12	110	104 ± 7.4	148	93 ± 19	102 ± 19	175.4 ± 0.91
CC(Cn1cnc2c(N)ncnc21)OCP(=O)(O)O (configuration not stated) [Tenofovir]	89.1 ± 9.4	123	103 ± 15	106	112 ± 11	116	90.6 ± 6.9	99.3 ± 14	121.3 ± 1.2
CO/N=C(\C(=O)N[C@@H]1C(=O)N2C(C(=O)[O-])=C(COC(C)=O)CS[C@H]12)c1csc(N)n1.[Na+] [Cefotaxime (sodium salt)]	94.8 ± 14	121	105 ± 3.7	74.9	155 ± 13	107	116.5 ± 0.35	99.12 ± 0.99	136.3 ± 0.17
O=C(O)CCCN1CCC(OC(c2ccc(Cl)cc2)c2ccccn2)CC1.O=S(=O)(O)c1ccccc1 (configuration not stated) [Bepotastine Besilate]	155 ± 45	131	112 ± 1.6	96.6	121 ± 6.6	128	87.6 ± 21	87.7 ± 5.1	138 ± 10
N[C@@H](Cc1cc(I)c(Oc2cc(I)c(O)c(I)c2)c(I)c1)C(=O)O [L-Thyroxine]	66.5 ± 44	151	114 ± 14	93.3	150 ± 56	136	85 ± 2.5	93.6 ± 27	177 ± 6.2
CC1=NS(=O)(=O)c2cc(Cl)ccc2N1 [Diazoxide]	92.6 ± 9.1	151	86.4 ± 17	98.1	99.6 ± 11	102	104 ± 2.7	95.9 ± 3.5	117 ± 3.8
CCN(CC)CCNC(=O)c1cc(Cl)c(N)cc1OC [Metoclopramide]	112 ± 6.5	107	90.8 ± 17	94.6	121 ± 10	72.6	98.01 ± 0.093	88.4 ± 2.2	113 ± 27
CCC1OC(=O)CC(O)C(C)C(OC2OC(C)C(O)C(N(C)C)C2O)C(CCN2CC(C)CC(C)C2)CC(C)C(=O)C=CC(C)=CC1COC1OC(C)C(O)C(OC)C1OC (configuration not stated) [Tilmicosin]	89.4 ± 32	116	82 ± 4.8	80.9	99.5 ± 6.4	102	77.7 ± 9.9	84.1 ± 3.9	97 ± 10
Cc1ccc(=O)n(-c2ccccc2)c1 [Pirfenidone]	92.4 ± 3	99.8	103 ± 26	89.4	106 ± 4.5	91.3	85.5 ± 5.1	97 ± 15	111 ± 11
Cc1nc2n(c(=O)c1CCN1CCC(c3noc4cc(F)ccc34)CC1)CCCC2 [Risperidone]	133 ± 7.9	82.8	107 ± 61	105	118 ± 38	107	83.8 ± 11	86 ± 25	128 ± 15
CC(C)OC(=O)C(C)(C)Oc1ccc(C(=O)c2ccc(Cl)cc2)cc1 [Fenofibrate]	108 ± 18	106	93.6 ± 4.2	92.1	87.5 ± 35	135	89.1 ± 14	109 ± 1.6	137 ± 9.3
Oc1c(Br)cc(Br)c2cccnc12 [Broxyquinoline]	81.5 ± 50	89.1	25.5 ± 7.7	98.1	34.3 ± 4.1	122	72.8 ± 42	146 ± 60	98 ± 4.2
CS(=O)(=O)c1ccc(C(O)C(CO)NC(=O)C(Cl)Cl)cc1 (configuration not stated) [Thiamphenicol]	109 ± 26	104	85.8 ± 3.5	82.9	64.4 ± 4.1	103	84.7 ± 13	107 ± 29	122 ± 6.1
COC(=O)C1=C(C#N)NC(C)=C(C(=O)OC(C)C)C1c1cccc([N+](=O)[O-])c1 (configuration not stated) [Nilvadipine]	112 ± 8.1	125	77 ± 4.5	85.7	138 ± 29	101	70.2 ± 1.1	116 ± 12	83.4 ± 10
CCOC(=O)CCC(=O)OC1C(OC2C(C)C(OC3CC(C)(OC)C(O)C(C)O3)C(C)C(=O)OC(CC)C(C)(O)C(O)C(C)C(=O)C(C)CC2(C)O)OC(C)CC1N(C)C (configuration not stated) [Erythromycin Ethylsuccinate]	105 ± 5.4	97.5	97.4 ± 21	96.1	69.6 ± 1.3	132	87.3 ± 4.6	105 ± 20	108 ± 16
CO[C@H]1O[C@@H]2O[C@@]3(C)CC[C@H]4[C@H](C)CC[C@@H]([C@H]1C)[C@@]24OO3 [Artemether (SM-224)]	102 ± 17	111	79.3 ± 25	74.7	84.1 ± 3.5	123	77 ± 4.6	117 ± 3.2	99.8 ± 3.1
COc1ccc(-c2nc3ccc(C4=NNC(=O)CC4C)cc3[nH]2)cc1 (configuration not stated) [Pimobendan]	134 ± 7.2	132	129 ± 48	132	146 ± 11	121	119 ± 5.9	168.4 ± 1.3	119 ± 7
CCCCS(=O)(=O)NC(Cc1ccc(OCCCCC2CCNCC2)cc1)C(=O)O.Cl.O (configuration not stated) [Tirofiban hydrochloride monohydrate]	119 ± 1.7	123	107 ± 8.2	106	135 ± 8.5	101	91.9 ± 7.1	99.1 ± 24	113 ± 22
CCCNS(=O)(=O)Nc1ncnc(OCCOc2ncc(Br)cn2)c1-c1ccc(Br)cc1 [Macitentan]	75.9 ± 56	109	65 ± 16	91.4	51.7 ± 28	91.8	75.383 ± 0.03	77.1 ± 37	101.4 ± 0.41

SMILES	cell viability (HCI01)	cell viability (HCI03)	cell viability (HCI09)	cell viability (HCI11)	cell viability (HCI13)	cell viability (HCI16)	cell viability (UCD52)	cell viability (WHIM2)	cell viability (WHIM30)
CC(=O)OC12COC1CC(O)C1(C)C(=O)C(O)C3=C(C)C(OC(=O)C(O)C(NC(=O)OC(C)(C)C)c4ccccc4)CC(O)(C(OC(=O)c4ccccc4)C21)C3(C)C.O.O.O (configuration not stated) [Docetaxel Trihydrate]	106 ± 13	96.7	72.6 ± 5.4	86.1	101 ± 3.5	155	91.02 ± 0.77	72.3 ± 6.2	107 ± 5.4
O=C1c2ccccc2C(=O)C1c1ccccc1 [Phenindione]	127 ± 33	142	104 ± 5.7	94.7	92.6 ± 26	114	104 ± 7.3	124 ± 13	159 ± 35
Nc1ccc(C(=O)NCC(=O)[O-])cc1.[Na+] [Sodium 4-amiropparaty Hyalrate]	107.1 ± 0.65	109	122 ± 35	110	112 ± 12	107	91.5 ± 8.8	95.4 ± 6	171 ± 21
CCn1cc(C(=O)O)c(=O)c2cc(F)c(N3CCNCC3)cc21 [Norfloxacin]	104 ± 11	143	116 ± 27	101	163 ± 52	166	130 ± 8.1	80.5 ± 17	160 ± 12
COc1c2occc2cc2ccc(=O)oc12 [8-Methoxypsoralen]	116 ± 17	147	99.5 ± 6.5	104	121 ± 13	122	106.6 ± 0.24	101 ± 17	97.9 ± 1.8
O=C(O)c1cc(=O)c2ccccc2o1 [Chromocarb]	124 ± 23	119	96.2 ± 1.6	78.7	71.6 ± 5.2	111	92.59 ± 0.2	103 ± 11	85.9 ± 2.8
O=C([C@H](CCC/N=C(N)/N)NS(=O)(C1=C2NC[C@H](C)CC2=CC=C1)=O)N3[C@@H](C(O)=O)C[C@H](C)CC3 [Argatroban]	116 ± 7.1	130	98 ± 6.5	116	95.2 ± 6	96.6	80.3 ± 7.5	98.9 ± 18	132 ± 14
Nc1nc(F)nc2c1ncn2C1OC(COP(=O)(O)O)C(O)C1O (configuration not stated) [Fludarabine Phosphate (Fludara)]	101 ± 16	134	98.1 ± 17	124	98.8 ± 10	106	98.2 ± 4.5	127 ± 32	115 ± 13
CC1CCc2cc(F)cc3c(=O)c(C(=O)O)cn1c23 (configuration not stated) [Flumequine]	92.8 ± 10	156	93.1 ± 7.6	118	117 ± 6.8	138	107 ± 5.8	98.4 ± 4.2	135 ± 15
COCCc1ccc(OCC(O)CNC(C)C)cc1.COCCc1ccc(OCC(O)CNC(C)C)cc1.O=C(O)C(O)C(O)C(=O)O (configuration not stated) [Metoprolol Tartrate]	126 ± 15	111	112 ± 13	95	81.4 ± 14	112	88.1 ± 13	94.4 ± 13	107 ± 2.7
CC1(C)OC2COC3(COS(N)(=O)=O)OC(C)(C)OC3C2O1 (configuration not stated) [Topiramate]	103 ± 19	128	95.2 ± 20	138	133 ± 1.9	115	78.8 ± 6.2	105 ± 16	110 ± 5.4
Cl.c1ccc2c(CC3=NCCN3)cccc2c1 [Naphazoline HCl]	121 ± 18	105	104 ± 20	101	88.7 ± 14	93.3	81.6 ± 9.3	92.3 ± 26	122 ± 21
C=C[C@]1(C)C[C@@H](OC(=O)CSC(C)(C)CNC(=O)[C@H](N)C(C)C)[C@]2(C)[C@H](C)CC[C@]3(CCC(=O)[C@H]32)[C@@H](C)[C@@H]1O [Valnemulin HCl]	90.1 ± 7.2	107	66 ± 3.6	91.8	63.2 ± 0.68	120	78.3 ± 4.9	102 ± 20	114 ± 3
Cc1cc2c(cc1S(N)(=O)=O)S(=O)(=O)CCC2 [Meticrane]	109 ± 8.8	117	102 ± 6.3	89	103 ± 9.6	110	96.3 ± 10	97 ± 7.5	80.4 ± 2.8
CN1CCC(=C2c3ccccc3C=Cc3ccccc32)CC1.Cl [Cyproheptadine hydrochloride]	91 ± 16	115	83.3 ± 9	95.8	89.6 ± 1.1	90.1	79.8 ± 13	81.1 ± 14	116 ± 10
CCOC(=O)[C@H](CCc1ccccc1)N[C@@H](C)C(=O)N1[C@H](C(=O)O)C[C@H]2CCCC[C@@H]21 [Trandolapril]	121 ± 2.9	148	115 ± 11	98.7	124 ± 12	130	112 ± 20	109 ± 14	174 ± 15
Cn1c(=O)cc(N2CCCC(N)C2)n(Cc2cc(F)ccc2C#N)c1=O (configuration not stated) [Trelagliptin]	111 ± 7	116	112 ± 6.1	111	104 ± 1.3	95.2	96.2 ± 11	96.8 ± 4.5	121 ± 13
CCC1OC(=O)C(C)C(OC2CC(C)(OC)C(O)C(C)O2)C(C)C(OC2OC(C)CC(N(C)C)C2O)C(C)(O)CC(C)C(=NOCOCCOC)C(C)C(O)C1(C)O (configuration not stated) [Roxithromycin]	138 ± 34	147	113 ± 25	101	133 ± 12	154	103 ± 2.8	103 ± 17	188 ± 29
CCc1ccc(CCOc2ccc(CC3SC(=O)NC3=O)cc2)nc1.Cl (configuration not stated) [Pioglitazone HCl]	119 ± 6.9	129	93.7 ± 19	125	126 ± 2	102	116 ± 11	116 ± 13	182 ± 40

— the supplement of paper PMC6992640
